Measurements reported in PubChem BioAssay (EPA / NIEHS).
Where “and” joins values, the source holds several entries; their conditions need not be identical. Equal entries are not always repeated. More than one record can exist for a structure, and the calls need not agree. Calls of active or inactive are those of the source. How the source made its calls: active means hit-call score of the fitted dose curve at least 0.9, where 1 is the maximum; inactive means score below 0.9.

read-out: Intercellular Adhesion Molecule 1 (ICAM1), ICAM1 (gene 3383); test: BSK_KF3CT_ICAM1: BioMAP Diversity Plus: KF3CT Assay for Intercellular Adhesion Molecule 1 (ICAM1) Biomarker Activity (AID 2283067); conditions: primary human keratinocytes with fibroblasts; actives raise or lower the signal
Procedure: BSK_KF3CT is a cell-based, multiplexed-readout assay that uses keratinocytes and foreskin fibroblasts, a human skin primary cell co-culture, with measurements taken at 24 hours after chemical dosing in a 96-well plate.BSK_KF3CT_ICAM1 is an assay component measured in the BSK_KF3CT assay. It measures ICAM-1 antibody related to regulation of gene expression using ELISA technology.Data from the assay component BSK_KF3CT_ICAM1 was analyzed into 1 assay endpoint. This assay endpoint, BSK_KF3CT_ICAM1, was analyzed with bidirectional fitting relative to DMSO as the negative control and baseline of activity. Using a type of binding reporter, gain or loss-of-signal activity can be used to understand changes in the signaling as they relate to the gene ICAM1. Furthermore, this assay endpoint can be referred to as a primary readout, because this assay has produced multiple assay endpoints where this one serves a signaling function. To generalize the intended target to other relatable targets, this assay endpoint is annotated to the cell adhesion molecules intended target family, where the subfamily is Immunoglobulin CAM.
The levels of cell surface (or secreted, indicated by the prefix "s") biomarker endpoints were measured by ELISA. Overt cytotoxicity to cells in confluent adherent cultures (all systems other than the BT system) was assessed by measuring total protein levels using sulforhodamine B (SRB) staining in parallel cultures at the time of biomarker measurements, indicated as SRB endpoints. For proliferation assays for adherent cell types, individual cell types are cultured at sub-confluence and relative cell numbers quantified by SRB staining at time points optimized for each system (48 h: 3C and CASM3C systems; 72 h: BT and HDF3CGF systems; 96 h: SAg system). SRB was performed by staining cells with 0.1% SRB after fixation with 10% TCA and reading wells at 560 nm.Viability and proliferation of PBMC (T cells) was quantified by Alamar Blue reduction for the SAg and BT systems. For PBMC viability (referred to as PBMC Cytotoxicity within the assay endpoint names), cells were plated (75,000/well in a 96-well plate) and then chemical samples added for 1 h before addition of activators, SEB and TSST-1 (20 ng/mL final concentration each). Cells were incubated for 90 h. Then, Alamar Blue (20 uL/well) (Invitrogen, Cat DAL1100) was added for 6 h, and the plates were read with a fluorescence microplate reader at 546/580 nm (excitation/emission). For PBMC proliferation, cells were plated and activated as above but incubated for only 16 h prior to addition of Alamar Blue. Plates were read after 6 h.

Question: With `OCCC(F)(F)C(F)(F)C(F)(F)C(F)(F)C(F)(F)C(F)(F)F` as the compound, how does the outcome read?
Answer: inactive

Question: How did the outcome turn out when `CN1CCC[C@H]1c1cccnc1` was run?
Answer: inactive

Question: `CC(=O)CC(C)(C)O` was tested. Which outcome did it give?
Answer: inactive

Question: Which outcome does the source give for `COCC(C)OCC(C)O` (stereo not given) here?
Answer: inactive

Question: `CCOC(=O)CC(O)(CC(=O)OCC)C(=O)OCC` was tested. Which outcome did it give?
Answer: inactive

Question: With `COc1ccc([N+](=O)[O-])cc1N` as the compound, how does the outcome read?
Answer: inactive

Question: Which outcome does the source give for `CCCCC(CC)COC(=O)CCCCC(=O)OCC(CC)CCCC` (stereo not given) here?
Answer: inactive

Question: `Oc1cc2ccccc2c2ccccc12` was tested. Which AC50 did it give?
Answer: 6.96 µM (active)

Question: Which AC50 does the source give for `ClC1=C(Cl)C(Cl)(Cl)C(Cl)=C1Cl` here?
Answer: 9.94 µM (active)

Question: `CC(O)CO` (stereo not given) was tested. Which outcome did it give?
Answer: inactive

Question: For `CCN(CC)CCNc1ccc(CNC=O)c2sc3ccc(OC)cc3c(=O)c12`, which AC50 is on record?
Answer: 31.6 µM (active)

Question: `OC1CCC(C2CCCCC2)CC1` (stereo not given) was tested. Which outcome did it give?
Answer: inactive

Question: For `Cc1oc(-c2ccccc2)nc1CCOc1ccc(C[C@H](Nc2ccccc2C(=O)c2ccccc2)C(=O)O)cc1`, which AC50 is on record?
Answer: 7.43 µM (active)

Question: How did the outcome turn out when `CC(C)CCCCCCOC(=O)CCCCC(=O)OCCCCCCC(C)C` was run?
Answer: inactive

Question: With `CCCCCCCCCCCCCC[N+](C)(C)C` as the compound, how does the AC50 read?
Answer: 12.8 µM (active)

Question: With `CCCCCCCCCCCCc1ccccc1S(=O)(=O)O` as the compound, how does the AC50 read?
Answer: 31.5 µM (active)

Question: `CCCCC(CC)COC(=O)CCCCC(=O)OCc1ccccc1` (stereo not given) was tested. Which outcome did it give?
Answer: inactive

Question: How did the outcome turn out when `CCc1ccc(CCOc2ccc(CC3SC(=O)NC3=O)cc2)nc1` (stereo not given) was run?
Answer: inactive

Question: Which outcome does the source give for `OC1CCCCC1` here?
Answer: inactive

Question: With `OCCC(F)(F)C(F)(F)C(F)(F)C(F)(F)C(F)(F)C(F)(F)C(F)(F)C(F)(F)F` as the compound, how does the outcome read?
Answer: inactive

Question: What about the AC50 of the same compound?
Answer: 23.2 µM (active) and 20 µM (active)

Question: For `CC[C@H](c1ccc(O)cc1)[C@@H](CC)c1ccc(O)cc1`, which AC50 is on record?
Answer: 32.9 µM (active)

Question: Which outcome does the source give for `CN(C)C=O` here?
Answer: inactive

Question: With `CC1=C(/C=C/C(C)=C/C=C/C(C)=C/C(=O)O)C(C)(C)CCC1` as the compound, how does the AC50 read?
Answer: 30.6 µM (active)

Question: How did the outcome turn out when `CCCCCCCCOC(=O)CCCCCCCCC(=O)OCCCCCCCC` was run?
Answer: inactive

Question: For `O=[N+]([O-])c1ccc(O)cc1`, which outcome is on record?
Answer: inactive

Question: `CN1CCN(c2ccccc2/C=C2\SCCN(c3ccc(Cl)c(Cl)c3)C2=O)CC1` was tested. Which AC50 did it give?
Answer: 31.8 µM (active)

Question: How did the AC50 turn out when `NC(=O)N1C(=O)C(C(=O)c2cc(Cl)cs2)c2cc(F)c(Cl)cc21` (stereo not given) was run?
Answer: 12.4 µM (active)

Question: `CC(C)(C)CC(C)(C)c1ccc(O)c(-n2nc3ccccc3n2)c1` was tested. Which outcome did it give?
Answer: inactive

Question: `NC(=O)N(O)[C@@H]1C=C[C@H](Oc2cccc(Oc3ccc(F)cc3)c2)C1` was tested. Which outcome did it give?
Answer: inactive

Question: `CCCCOCCO` was tested. Which outcome did it give?
Answer: inactive

Question: `CC(C)(C)c1cc(C(C)(C)C)c(O)c(C(C)(C)C)c1` was tested. Which outcome did it give?
Answer: inactive

Question: Which outcome does the source give for `CCCOC(=O)c1ccc(O)cc1` here?
Answer: inactive

Question: With `C=C(C)C(=O)OCCC(F)(F)C(F)(F)C(F)(F)C(F)(F)C(F)(F)C(F)(F)F` as the compound, how does the outcome read?
Answer: inactive

Question: How did the AC50 turn out when `CCCCCCCCCCCCN1CCCC1=O` was run?
Answer: 36.8 µM (active)

Question: `CC(=O)NC1(c2cccc(F)c2)CCN(CC[C@@]2(c3ccc(Cl)c(Cl)c3)CN(c3ccccc3)C(=O)CO2)CC1` was tested. Which outcome did it give?
Answer: inactive

Question: How did the outcome turn out when `O=C(OCCOCCOC(=O)c1ccccc1)c1ccccc1` was run?
Answer: inactive

Question: With `CCCCCCC(=O)O` as the compound, how does the outcome read?
Answer: inactive

Question: Which outcome does the source give for `C[C@@H]1C[C@H]2[C@@H]3CCC4=CC(=O)C=C[C@]4(C)[C@@]3(F)[C@@H](O)C[C@]2(C)[C@@]1(O)C(=O)COP(=O)(O)O` here?
Answer: inactive

Question: Which AC50 does the source give for `FC(F)(I)C(F)(F)C(F)(F)C(F)(F)C(F)(F)C(F)(F)I` here?
Answer: 9.2 µM (active) [middle of 5 runs]
